PubChem BioAssay (Tox21)
“And” between values parts separate entries of the source, which are not always exact repeats. Equal entries are not always repeated. Records with an inconclusive call do not appear. The source made the active and inactive calls. Unless noted, calls follow the shape of the dose curve; as a rule, active = well fitted curve in the direction sought with a large enough effect in the repeat runs; inconclusive = weak or mixed curves; inactive = no such curve, though single readings can be large; an effect the other way counts as inactive or inconclusive.

Tests used:
[1] = molecular target: Thyrotropin receptor (Homo sapiens) (UniProt P16473); test: qHTS assay to identify small molecule agonists of the thyroid stimulating hormone receptor (TSHR) signaling pathway (AID 1224843; calls by dose curve; also: nearly all actives have a fitted effect of over 45% in size)
Summary of the method: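 Cell line HEK293 with TSHR; density 800/well. Exposure 30 min RT. Readout HTRF cAMP (cAMP-d2/anti-cAMP-cryptate), 1 h RT before reading.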

[2] = qHTS assay to identify small molecule agonists of the hypoxia (HIF-1) signaling pathway - cell viability counter screen (AID 1224844; calls by dose curve; also: nearly all actives have a fitted effect of over 50% in size)
Summary of the method: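 HRE-bla ME-180 cells, 2,000/well in 0.5% dialyzed FBS medium, treated 17 h at 37C with compounds. Viability read in the same wells as the bla reporter, by CellTiter-Glo luminescence after 30 min at room temperature.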

[3] = qHTS assay to identify small molecule agonists of H2AX (AID 1224845; active = well fitted activation curve with a large enough effect in the signal ratio in the repeat runs, not every such curve was filed as active; the % refers to the signal ratio)
Summary of the method: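 Wild-type CHO-K1 cells plated overnight, then exposed 3 hr at 37C to compounds at 15 concentrations (0.76% DMSO). Lysed, then HTRF anti-pH2AX(S139)-cryptate/anti-H2AX-d2 detection after 24 hr at room temperature; emissions 665 and 620 nm.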

[4] = qHTS assay to identify small molecule agonists of the hypoxia (HIF-1) signaling pathway (AID 1224846; active = well fitted activation curve with a large enough effect in the signal ratio in the repeat runs, not every such curve was filed as active; the % refers to the signal ratio)
Summary of the method: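 HRE-bla ME-180 beta-lactamase reporter cells in medium with 0.5% dialyzed FBS, pre-incubated 5 h then exposed to compounds 17 h at 37C, 5% CO2; reporter induction read with CCF4-AM FRET substrate.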

[5] = qHTS assay to identify small molecule agonists of H2AX - cell viability counter screen (AID 1224847; calls by dose curve; also: top concentration of the series differs between compounds; nearly all actives have a fitted effect of over 30% in size)
Summary of the method: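 Counter-screen for viability: CellTiter-Glo ATP luminescence read after 3 h compound treatment (15-point titration, 0.76% DMSO final) of CHO-K1 cells at 37C, with 30 min room-temperature reagent incubation.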

[6] = qHTS RealTime-Glo MT Cell Viability Assay in HepG2 cells - 24 hour (AID 1224867); also: nearly all actives have a fitted effect of over 50% in size
Summary of the method: (§1)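 Luminescence read-out: viable HepG2 cells reduce a prosubstrate to a NanoLuc substrate, giving a signal proportional to live cell number. Reads taken at 0, 8, 16, 24, 32 and 40 h of compound exposure at 37 C.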

[7] = qHTS RealTime-Glo MT Cell Viability Assay in HEK293 cells - 32 hour (AID 1224868); also: top concentration of the series differs between compounds; nearly all actives have a fitted effect of over 50% in size
Summary of the method: (§2)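 Nonlytic real-time viability readout: viable cells convert prosubstrate to NanoLuc substrate, giving luminescence proportional to live cell number. HEK293, 600 cells/well, compound added after 5 h, continuous culture at 37 C.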

[8] = A CellTox Green Cytotoxicity Assay to monitor cytotoxicity in HEK293 cells - 0 hour (AID 1224869); also: nearly all actives have a fitted effect of over 50% in size
Summary of the method: (§3)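 HEK293 cells, 600/well, were preincubated 5 hours and then exposed to compounds at 37 C for up to 40 hours. A cell-impermeant cyanine dye staining dead-cell DNA was read by fluorescence at 0, 8, 16, 24, 32 and 40 h time points.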

[9] = qHTS RealTime-Glo MT Cell Viability Assay in HepG2 cells - 40 hour (AID 1224870); also: nearly all actives have a fitted effect of over 50% in size
Summary of the method: (§4)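 HepG2 cells mixed with RealTime-Glo MT reagents (NanoLuc plus cell-permeant prosubstrate) were seeded at 600 cells/well, incubated 5 h at 37 C/5% CO2, then pinned with compounds in DMSO; nonlytic luminescence tracked viability during 40 h treatment.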

[10] = A CellTox Green Cytotoxicity Assay to monitor cytotoxicity in HEK293 cells - 40 hour (AID 1224871); also: nearly all actives have a fitted effect of over 45% in size
Summary of the method: as §3

[11] = qHTS RealTime-Glo MT Cell Viability Assay in HEK293 cells - 16 hour (AID 1224872)
Summary of the method: as §2

[12] = qHTS RealTime-Glo MT Cell Viability Assay in HepG2 cells - 8 hour (AID 1224873); also: nearly all actives have a fitted effect of over 55% in size
Summary of the method: as §4

[13] = qHTS RealTime-Glo MT Cell Viability Assay in HEK293 cells - 40 hour (AID 1224874); settings: RealTime-Glo luminescence; max response: hits give low values; also: nearly all actives have a fitted effect of over 50% in size
Summary of the method: (§5)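 600 cells/well were plated with the nonlytic NanoLuc/prosubstrate reagent, pre-incubated 5 h, then given 23 nL of compound in DMSO. Incubation at 37 C for 40 h, with luminescence from viable-cell-reduced substrate read repeatedly from 0 h.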

[14] = A CellTox Green Cytotoxicity Assay to monitor cytotoxicity in HEK293 cells - 24 hour (AID 1224875); also: series mostly up to about 77 µM; nearly all actives have a fitted effect of over 45% in size
Summary of the method: as §3

[15] = A CellTox Green Cytotoxicity Assay to monitor cytotoxicity in HepG2 cells - 16 hour (AID 1224876); also: nearly all actives have a fitted effect of over 45% in size
Summary of the method: (§6)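 HepG2 cells, 600/well, preincubated 5 h with CellTox Green dye, then exposed to Tox21 compounds in DMSO at 37 C for up to 40 h. Dead-cell DNA fluorescence read at the indicated time point.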

[16] = qHTS RealTime-Glo MT Cell Viability Assay in HepG2 cells - 32 hour (AID 1224877); also: nearly all actives have a fitted effect of over 55% in size
Summary of the method: as §1

[17] = A CellTox Green Cytotoxicity Assay to monitor cytotoxicity in HepG2 cells - 24 hour (AID 1224878); also: nearly all actives have a fitted effect of over 45% in size
Summary of the method: as §6

[18] = A CellTox Green Cytotoxicity Assay to monitor cytotoxicity in HepG2 cells - 40 hour (AID 1224879); also: nearly all actives have a fitted effect of over 40% in size
Summary of the method: as §6

[19] = qHTS RealTime-Glo MT Cell Viability Assay in HEK293 cells - 0 hour (AID 1224880)
Summary of the method: as §5

[20] = qHTS assay to identify small molecule antagonists of the estrogen related receptor (ERR) signaling pathway from Tox21 library (AID 1224848); also: nearly all actives have a fitted effect of over 50% in size
Summary of the method: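 Screening used an ERR reporter line supplied by NTP, exposed for 18 h at 37 C to library compounds delivered in DMSO. Signal was luciferase luminescence developed with ONE-Glo at room temperature for 30 min.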
% is scaled to controls: 0 for no effect and ±100 for the full control effect.

Sequence of Thyrotropin receptor (Homo sapiens) (P16473 whole entry, looked up): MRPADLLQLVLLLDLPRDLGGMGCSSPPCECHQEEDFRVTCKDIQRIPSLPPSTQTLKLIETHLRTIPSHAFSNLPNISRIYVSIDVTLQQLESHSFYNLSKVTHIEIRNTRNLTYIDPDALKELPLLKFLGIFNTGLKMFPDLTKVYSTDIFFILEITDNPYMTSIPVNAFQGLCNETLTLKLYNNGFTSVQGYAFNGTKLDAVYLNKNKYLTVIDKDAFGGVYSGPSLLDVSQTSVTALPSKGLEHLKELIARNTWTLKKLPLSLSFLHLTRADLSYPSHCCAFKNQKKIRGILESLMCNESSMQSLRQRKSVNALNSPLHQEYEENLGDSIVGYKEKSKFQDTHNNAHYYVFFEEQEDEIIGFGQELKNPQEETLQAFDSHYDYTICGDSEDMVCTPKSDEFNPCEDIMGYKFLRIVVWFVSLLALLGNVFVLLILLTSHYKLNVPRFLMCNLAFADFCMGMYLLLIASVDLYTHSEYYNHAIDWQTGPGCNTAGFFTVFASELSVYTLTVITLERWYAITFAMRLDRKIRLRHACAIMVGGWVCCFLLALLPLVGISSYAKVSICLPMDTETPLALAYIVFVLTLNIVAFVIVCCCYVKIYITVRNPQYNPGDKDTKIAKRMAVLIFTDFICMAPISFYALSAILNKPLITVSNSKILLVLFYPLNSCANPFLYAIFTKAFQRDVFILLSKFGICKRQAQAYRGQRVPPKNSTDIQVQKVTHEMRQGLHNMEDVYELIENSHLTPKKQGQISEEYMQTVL

N[C@H](Cc1c[nH]c2ccccc12)C(=O)O
inactive: outcome [1] | outcome [2] | outcome [3] | outcome [4] | outcome [5] | Potency [6] | Potency [7] | outcome [8] | outcome [9] | Potency [10] | Potency [11] | Potency [12] | max response [13] 20.7% and 3.97% | Potency [14] | outcome [15] | outcome [16] | Potency [17] | Potency [18] | outcome [19]

COc1ccc([N+](=O)[O-])cc1N
inactive: outcome [2] | outcome [3] | outcome [4] | outcome [5] | Potency [6] | Potency [7] | outcome [8] | outcome [9] | Potency [10] | Potency [11] | Potency [12] | max response [13] -5.95% and 0.4% | Potency [14] | outcome [15] | outcome [16] | Potency [17] | Potency [18] | outcome [19]

CC(C)OP(=O)(CP(=O)(OC(C)C)OC(C)C)OC(C)C
inactive: outcome [2] | outcome [3] | outcome [4] | outcome [5] | Potency [6] | Potency [7] | outcome [8] | outcome [9] | Potency [10] | Potency [11] | Potency [12] | max response [13] 4.3% and 0.573% | Potency [14] | outcome [15] | outcome [16] | Potency [17] | Potency [18] | outcome [19]

O=[N+]([O-])c1ccc2nc[nH]c2c1
inactive: outcome [1] | outcome [2] | outcome [3] | outcome [4] | outcome [5] | Potency [6] | Potency [7] | outcome [8] | outcome [9] | Potency [10] | Potency [11] | Potency [12] | max response [13] 4.04% and -21.2% | Potency [14] | outcome [15] | outcome [16] | Potency [17] | Potency [18] | outcome [19]

CC(C)(Oc1ccc(CCNC(=O)c2ccc(Cl)cc2)cc1)C(=O)O
inactive: outcome [1] | outcome [2] | outcome [3] | outcome [5] | outcome [20] | Potency [6] | Potency [7] | outcome [8] | outcome [9] | Potency [10] | Potency [11] | Potency [12] | max response [13] 3% and 2.4% | Potency [14] | outcome [15] | outcome [16] | Potency [17] | Potency [18] | outcome [19]

CC1(C)S[C@@H]2[C@H](NC(=O)COc3ccccc3)C(=O)N2[C@H]1C(=O)O
inactive: outcome [1] | outcome [2] | outcome [3] | outcome [5] | outcome [20] | Potency [6] | Potency [7] | outcome [8] | outcome [9] | Potency [10] | Potency [11] | Potency [12] | max response [13] 0.704% and 1.33% | Potency [14] | outcome [15] | outcome [16] | Potency [17] | Potency [18] | outcome [19]

CCCCCCCC=O
inactive: outcome [2] | outcome [3] | outcome [4] | outcome [5] | Potency [6] | Potency [7] | outcome [8] | outcome [9] | Potency [10] | Potency [11] | Potency [12] | max response [13] 1.74% and 27% | Potency [14] | outcome [15] | outcome [16] | Potency [17] | Potency [18] | outcome [19]
